# Source: PubChem BioAssay (several laboratories)
# tim23-1 inh: inhibits growth of tim23-1 mutant yeast; inhibition, % at 20 µM; S. cerevisiae tim23-1 growth, BacTiter-Glo luminescence, 24 h; 330,000 compounds, 1.3% hits;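 active = growth inhibition of the mutant yeast at or above 50%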;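 note: temperature-sensitive mutant grown at 25 °C; plate controls were DMSO-treated mutant yeast for no effect and medium wells lacking yeast for full effect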
# SKKanGAS inh: blocks kanamycin growth of S. pyogenes SKKanGAS strain; inhibition, % at 7.5 µM; BacTiter-Glo, 6 h; 300,000 compounds, 1.3% hits; AID 1662;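 active = mean replicate score, as percent of positive control median, at least 50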;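 note: strain carries kanamycin resistance gene driven by streptokinase promoter and grows in 40 µg/ml kanamycin; loss of luminescence reflects streptokinase promoter inhibition or plain growth inhibition; 0% = median of DMSO wells and 100% = positive control at its reference dose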
# PfHsp90 set2: inhibits growth of yeast expressing Plasmodium falciparum Hsp90 | S. cerevisiae expressing PfHsp90, BacTiter-Glo ATP, 48 h; yeast lacking PDR1 and PDR3 efflux regulators | inhibition, % at 9.4 µM | 310,000 compounds, 0.32% hits;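 active = every replicate shows inhibition above about 80%, whatever the replicate mean, limit read from the data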;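 note: 0% = DMSO neutral controls and 100% = 20 µM radicicol positive controls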
# tim10-1 inh: inhibits growth of tim10-1 mutant yeast | 330,000 compounds, 2.2% hits | S. cerevisiae tim10-1 ts strain growth, BacTiter-Glo, 24 h | inhibition, % at 20 µM | AID 463190;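 active = inhibition of at least 40%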;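 note: mutant grown at 25 °C; 0% = DMSO wells with yeast and 100% = wells holding no yeast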
# NLRP3 yeast inh: inhibitors of NALP3 inflammasome in yeast. inhibition, % at 10 µM. 330,000 compounds, 0.39% hits. AID 2825. Yeast reconstituted NLRP3/ASC/caspase-1, beta-gal luminescence, 24 h;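 active = inhibition of 50% or more; inactive = inhibition below 50%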;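 note: plate controls were induced DMSO wells for no effect and uninduced yeast grown without galactose for full effect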
# TIM10 inh: growth inhibitors of TIM10 yeast strain | S. cerevisiae TIM10 strain growth, BacTiter-Glo luminescence, 24 h | inhibition, % at 10 µM | 330,000 compounds, 1.4% hits | AID 463195;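 active = inhibition of 40% or more at the single tested concentration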;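 note: wild-type TIM10 isogenic control strain grown at permissive 25 °C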
# tim10-1 conf: confirmation of tim10-1 mutant yeast growth inhibitors. 7,400 compounds, 56% hits. inhibition, % at 20 µM. AID 463213. shares compounds with tim10-1 inh. S. cerevisiae tim10-1 ts strain growth, BacTiter-Glo, 24 h;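 active = inhibition of yeast growth at or above a set limit in either of two repeat tests at 20 µM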;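 note: tim10-1 mutant grown at permissive 25 °C to find synthetic lethal compounds; 0% = DMSO yeast wells and 100% = medium wells without yeast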
# TIM10 conf: confirmation of TIM10 yeast growth inhibitors | shares compounds with TIM10 inh | AID 463215 | 4,600 compounds, 63% hits | inhibition, % at 10 µM | S. cerevisiae tim10 strain growth, BacTiter-Glo luminescence, 24 h;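 active = inhibition of yeast growth at or above a set limit in either of two replicates at 10 µM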;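 note: this counterscreen used the strain with wild-type TIM10; 0% = yeast with DMSO and 100% = medium wells lacking yeast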
# tim23-1 conf: tim23-1 yeast growth inhibition, confirmed | S. cerevisiae tim23-1 growth, BacTiter-Glo luminescence, 24 h | 4,400 compounds, 83% hits | shares compounds with tim23-1 inh | inhibition, % at 20 µM | AID 463218;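 active = inhibition above about 39% in either of two replicate wells at 20 µM, limit read from the data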;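 note: temperature-sensitive tim23-1 mutant grown at 25 °C; 0% = DMSO wells with yeast and 100% = medium wells without yeast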
# Active calls of the source: *; nt = no result shown. In the library only some 4.6% were active in any assay of this set; here they are far more common.
SMILES,tim23-1 inh,SKKanGAS inh,PfHsp90 set2,tim10-1 inh,NLRP3 yeast inh,TIM10 inh,tim10-1 conf,tim23-1 conf,others
Cc1cc(C)c2sc(NC(=O)C3=COCCO3)nc2c1,53.1*,-5.9,9.2,44.9*,22.3,42.7*,35.2*,40.1*,TIM10 conf=30.6
CC1(C)CC(=O)C=C(NC2=CC3OC(c4ccccc4)OCC3OC2=O)C1 (stereo unspecified),59.5*,-2.3,28.0,68.3*,5.2,59.3*,58.0*,56.0*,TIM10 conf=-1.0
CC1=NN(C(N)=S)C(=O)C1N=Nc1ccc(Cl)cc1Cl (stereo unspecified),64.1*,6.3,-22.0,57.0*,39.0,46.4*,55.8*,73.2*,TIM10 conf=58.0*
Cc1ccc(S(=O)(=O)Nc2ccc(Br)cc2/C=N/n2cnnc2)cc1,76.6*,7.7,-6.6,41.4*,34.9,26.5,35.1*,72.0*,
O=C(N1CCOCC1)N1CCc2ccccc21,6.5,-3.5,-9.6,-3.2,15.0,0.1,nt,nt,
COc1ccc(-c2cc(C(F)F)nc(-n3nc(C)cc3C)n2)cc1,57.8*,28.1,-25.5,42.3*,29.9,52.5*,35.5*,44.5*,TIM10 conf=-9.9
O=C(NCCc1ccccc1)Nc1ccc2c(c1)OCO2,3.3,4.1,-3.8,14.7,-12.0,7.3,nt,nt,
O=C(NC(=S)NC1CCCCC1)c1ccc(F)cc1,69.3*,-2.9,2.4,42.4*,18.2,33.9,31.7*,56.4*,
N/C(=N\OC(=O)c1cc(-c2ccccc2)nc2ccccc12)c1cccnc1,80.2*,-3.5,-5.6,52.1*,-18.9,71.1*,66.5*,29.8,TIM10 conf=77.3*
Cc1cccc(NC(=S)NC2CCCCC2)n1,52.1*,-7.9,-19.0,41.0*,18.5,49.7*,27.6,49.9*,TIM10 conf=43.8*
COc1cc(CNCc2ccncc2)cc(OC)c1OC,-5.7,1.3,-11.5,4.5,-1.7,2.9,nt,nt,
O=C(NNS(=O)(=O)c1ccccc1F)c1ccccc1-n1cccc1,16.3,-2.1,3.0,13.1,2.0,4.4,nt,nt,
CCc1ccc(NC(=O)CCC(=O)N2CCSc3ccccc32)cc1,26.5,-6.0,0.2,11.1,7.9,5.7,nt,nt,
N#C/C(=C/c1ccc(F)cc1)S(=O)(=O)c1ccccc1,17.5,-0.3,6.1,18.0,3.9,3.0,nt,nt,
COc1ccccc1C/C(N)=N/OC(=O)COc1cc(C)cc(C)c1C,78.0*,4.6,-9.3,64.9*,-3.2,73.4*,70.0*,80.8*,TIM10 conf=67.8*
O=C(CCN1CCN(c2ccccc2F)CC1)c1ccc(Br)cc1,26.2,5.1,2.0,36.3,14.0,5.5,nt,nt,
Fc1ccc(F)c(C2=NNC(=Nc3ccccc3F)SC2)c1,18.1,1.1,-6.6,26.8,19.1,12.2,nt,nt,
O=C(NCC1CCCO1)c1ccc(NC(=O)c2cc(F)c(F)cc2Cl)cc1 (stereo unspecified),20.2,1.9,-8.3,5.3,17.3,1.9,nt,nt,
N#CC1(NC(=O)COC(=O)/C=C/c2ccc3ccccc3n2)CCCCC1,5.9,11.7,-16.8,13.6,7.7,10.8,nt,nt,
COc1ccc2nc(N3CCCC(C(=O)NCCCN4C(C)CCCC4C)C3)sc2c1 (stereo unspecified),12.2,4.9,-22.6,-2.7,25.0,8.1,nt,nt,
O=[N+]([O-])c1ccc(C=Nc2ccc(Cl)c([N+](=O)[O-])c2)s1,51.3*,nt,106.3*,65.0*,9.2,85.4*,71.1*,77.3*,TIM10 conf=88.0*
O=C(Nc1ccc(O)cc1)c1ccccc1OCc1ccccc1,53.5*,-2.4,-22.6,45.3*,28.1,37.2,29.6,52.9*,
Cn1ncc2c(O/N=C(\N)c3ccc(C(F)(F)F)cc3)ncnc21,79.3*,1.1,-2.7,52.1*,15.0,74.3*,24.6,52.2*,TIM10 conf=84.9*
CN1CCN(C2=C(NS(=O)(=O)c3cccs3)C(=O)c3ccccc3C2=O)CC1,5.9,4.8,9.5,28.5,0.0,-4.6,nt,nt,
N/C(=N\OC(=O)c1cc(-c2ccccc2)nc2ccccc12)c1ccc(Cl)cc1,69.8*,-7.9,-1.3,59.1*,-13.8,89.1*,44.2*,42.3*,TIM10 conf=86.6*
COn1c(=O)c(-c2ccccc2)[n+]([O-])c2ccccc21,21.6,2.2,1.1,27.5,1.6,19.3,nt,nt,
